Test results: PubChem BioAssay (EPA / NIEHS)
Calls of active or inactive are those of the source. Rule for the calls: active = hit-call score of the fitted dose curve at least 0.9, where 1 is the maximum; inactive = score below 0.9.

Assay: ATG_GATA_CIS: Attagene CIS-FACTORIAL HepG2 Assay for human GATA Binding Protein (AID 2282944)
Details: HepG2 GATA cis-element reporter, Attagene multiplex mRNA; actives raise or lower the signal
Method: ATG_CIS is a cell-based, multiplexed-readout assay that uses HepG2, a human liver cell line, with measurements taken at 24 hours after chemical dosing in a 24-well plate.ATG_GATA_CIS is one of 52 assay component(s) measured or calculated from the ATG_CIS assay. It is designed to make measurements of mRNA induction, a form of inducible reporter, as detected with fluorescence intensity signals by Reverse transcription polymerase chain reaction (RT-PCR) and Capillary electrophoresis technology.Data from the assay component ATG_GATA_CIS was analyzed into 1 assay endpoint. This assay endpoint, ATG_GATA_CIS, was analyzed with bidirectional fitting relative to DMSO as the negative control and baseline of activity. Using a type of inducible reporter, measures of mRNA for gain or loss-of-signal activity can be used to understand the reporter gene at the transcription factor-level as they relate to the gene GATA1. Furthermore, this assay endpoint can be referred to as a primary readout, because this assay has produced multiple assay endpoints where this one serves a reporter gene function. To generalize the intended target to other relatable targets, this assay endpoint is annotated to the dna binding intended target family, where the subfamily is GATA proteins.
Human liver HepG2 cells are transiently transfected with multiple reporter transcription units (MRTUs) in 6-well plates using FuGene 6 reagent (Roche; 3 ml FuGene/1 mg DNA). The MRTU constructs are regulated by a cis-regulating element (promoter). […] A major difference between the CIS and TRANS system is that in CIS activities of endogenous TFs are measured, whereas the TRANS assay evaluates changes in activities of exogenous, chimeric NR-Gal4 proteins. […] At the end of 24 hour incubation, total RNA was isolated using TriZol reagent (Invitrogen). The isolated RNA is then reverse-transcribed using oligo(dT) primer and Mo-MLV reverse transcriptase (Invitrogen) with DNAse I (Ambion) treatment for 30 min. The one-tenth of the produced cDNA was amplified by PCR using Taq DNA polymerase (Invitrogen) and two reporter sequence-specific primers. The PCR products were fluorescently labeled by primer extension with 6-arboxyfluorescein (6-FAM) 5'-labeled reporter sequence-specific primer (2 min at 95 C, 20 s at 68 C and 10 min at 72 C) and these products were digested with 5U of HpaI (New England Biolabs) for 2h at 37 C. The fragments were purified using Qiaquick PCR columns (Qiagen), analyzed on an ABI 3130xL genetic analyzer (Applied Biosystems) with peak positions identified by using a set of X-rhodamine (ROX)-labeled MapMarker1000 molecular weight standards (BioVentures). The raw capillary electrophoresis data was processed using Attagraph software (Attagene).

| SMILES | outcome | AC50 |
| --- | --- | --- |
| C=CCOC(=O)CCCCCC | inactive | – |
| CCCCC(CC)(CO)CO | inactive | – |
| ClC(c1ccccc1)(c1ccccc1)c1ccccc1 | inactive | – |
| CCN(CCC#N)c1ccc(N=Nc2ccc([N+](=O)[O-])cc2)cc1 | inactive | – |
| CC(C)C[C@H](NC(=O)OCC1c2ccccc2-c2ccccc21)C(=O)O | inactive | – |
| CCCCCCCCCCCC(=O)OCC(O)CO (stereo not given) | inactive | – |
| COC(=O)Nc1ccc(Cl)c(Cl)c1 | inactive | – |
| CC(C)CCCCCCc1ccc(OCCOCCO)cc1 | inactive | – |
| CCCCCCCC(=O)OCC(O)CO (stereo not given) | inactive | – |
| O=CCc1ccccc1 | inactive | – |
| Cc1cccc(Nc2ccccc2)c1 | inactive | – |
| CC1=NN(c2ccc(S(=O)(=O)O)cc2)C(=O)C1 | inactive | – |
| CCOC(=O)COC(=O)c1cc(Oc2ccc(C(F)(F)F)cc2Cl)ccc1[N+](=O)[O-] | inactive | – |
| CCCC1O[C@@H]2C[C@H]3[C@@H]4CCC5=CC(=O)C=C[C@]5(C)[C@H]4[C@@H](O)C[C@]3(C)[C@]2(C(=O)CO)O1 (stereo not given in full) | inactive | – |
| CCN(CCN)c1cccc(C)c1 | inactive | – |
| FC(F)(F)COCC(F)(F)F | inactive | – |
| COCCOC(=O)c1ccccc1C(=O)OCCOC | inactive | – |
| Cc1cc(S(=O)(=O)O)ccc1N=Nc1c(O)ccc2ccccc12 | inactive | – |
| CC(=O)O[C@@H]1CC2CCC1(C)C2(C)C (stereo not given in full) | inactive | – |
| NCC1CCCC(CN)C1 (stereo not given) | inactive | – |

| SMILES | outcome | AC50 |
| --- | --- | --- |
| CCOC(=O)CC(C)O (stereo not given) | inactive | – |
| O=C(Nc1ccc2c(O)c(N=Nc3ccc(N=Nc4ccc(S(=O)(=O)O)cc4)cc3)c(S(=O)(=O)O)cc2c1)c1ccccc1 | inactive | – |
| OCCc1ccccc1 | inactive | – |
| CCC(C)c1cc([N+](=O)[O-])cc([N+](=O)[O-])c1OC(=O)OC(C)C (stereo not given) | – | 24.1 µM (active) |
| CCCCC(CC)COC(C)=O (stereo not given) | inactive | – |
| [Cl][Au]([Cl])[Cl] | inactive | – |
| C=C(C)CNCC | inactive | – |
| CC(=O)NCCO | inactive | – |
| CCOc1ccccc1O | inactive | – |
| CCOc1ccc(NC(=O)CC(C)=O)cc1 | inactive | – |
| Cc1ncc[nH]1 | inactive | – |
| O=[N+]([O-])c1ccc(O)cc1C(F)(F)F | inactive | – |
| Cc1c(Cl)cccc1[N+](=O)[O-] | inactive | – |
| Nc1ccc(N)c2c1C(=O)c1ccccc1C2=O | inactive | – |
| O=C1OC(=O)c2c(Br)c(Br)c(Br)c(Br)c21 | inactive | – |
| C=C(C#N)C(=O)OCC | inactive | – |
| COc1cc(C(C)C)ccc1C | inactive | – |
| COc1ccccc1N=Nc1c(S(=O)(=O)O)cc2cc(S(=O)(=O)O)cc(NC(C)=O)c2c1O | inactive | – |
| O=C1CCCC=CCCCCCCCCCC1 | inactive | – |
| COc1ccc(N=Nc2cc(C)c(N=Nc3ccc(S(=O)(=O)O)cc3)cc2OC)cc1 | – | 100 µM (active) |
